# From PubChem BioAssay (NCATS)
# Records with an inconclusive call do not appear. Where a call stands in place of a potency, no number is given. Activity calls are given as the source filed them. The call rests on the fitted dose curve; in most records, active means well fitted cell-killing curve with a large enough effect; inconclusive means small, poorly fitted or top-dose-only effect; inactive means flat fitted curve, though single readings scatter.
# Assay: Cell Viability - SH-SY5Y (AID 544); further: nearly all actives have a fitted effect of over 55% in size
# Details: SH-SY5Y neuroblastoma cell viability; viability change, negative = cytotoxic: at 92.2 µM (top of the series)
# From the text: NIH Chemical Genomics Center [NCGC]
# NIH Molecular Libraries Screening Centers Network [MLSCN]
# National Institutes of Environmental Health Sciences [NIEHS]
# National Toxicology Program [NTP]
# We have developed a 1536-well cell-based assay for quantitative high throughput screening (qHTS) against a number of cell lines to determine in vitro cytotoxicity of small molecules. This particular assay uses the SH-SY5Y cell line which is derived from human neuroblastoma.
# NCGC Assay Protocol Summary:
# The CellTiter-Glo luminescent cell viability assay (Promega) is a homogeneous method to measure the number of viable cells in culture. The end point readout of this assay is based on quantitation of intracellular ATP, an indicator of metabolic activity, using the luciferase reaction. Luciferase catalyzes the oxidation of beetle Luciferin to oxyluciferin and light in the presence of ATP. The luminescent signal is proportional to amount of ATP present.
# Using the CellTiter-Glo luminescent cell viability assay, the amount of cellular ATP was measured in the SH-SY5Y cell line with complete culture medium following compound treatment for 40 hours. The assay was performed in opaque white Kalypsys 1536-well plates. In the screen, tamoxifen and doxorubicin were used as positive controls. Library compounds were measured for their ability to cause acute toxicity in the cell line, as reflected by a decrease in intracellular ATP levels, in a concentration-dependent manner. […] AC50 values were determined from concentration-response data modeled with the standard Hill equation.
# qHTS protocol for CellTiter Glo SH-SY5Y cellular assay
# [Step] [Parameter] [Value] [Description]
# 1. Reagent; 5 uL; 1500 SH-SY5Y cells/well
# 2. Time; 5 hr; 37 °C incubation
# 4. Controls; 23 nL; Tamoxifen 0.34 uM to 100 uM & Doxorubicin 0.02 nM to 100 uM
# 5. Time; 40 hr; 37 °C incubation
# 6. Reagent; 5 uL; CellTiter Glo reagent
# 7. Time; 20 min; Room Temperature
# 8. Detection; Luminescence; Viewlux plate reader
# Keywords: cell viability, cytotoxicity, SH-SY5Y cell line, luminescence, NTPHTS, NTPHTS_NCGC, NIEHS, EPA, DSSTox, MLSMR, MLSCN, NIH Roadmap, qHTS, NCGC
row,Structure (SMILES),Potency
1,Cc1cc(C)c(N)cc1C,inactive
2,CC(C)(C)OCC1CO1 (stereo not given),inactive
3,COC(=O)CS,inactive
4,CC(C)=CCl,inactive
5,O=C(O)CNC(=O)c1ccc([N+](=O)[O-])cc1,inactive
6,C1CCCC1,inactive
7,CCCCCCC(=O)O,inactive
8,CNC(=O)c1ccccc1,inactive
9,Cc1cc(C)cc([N+](=O)[O-])c1,inactive
10,Cc1ccccc1C#N,inactive
11,C=Cc1ccccn1,inactive
12,O=[N+]([O-])c1ccccc1CCO,inactive
13,CCCCC(CC)CNCC(CC)CCCC (stereo not given),inactive
14,CC(C)Cc1nccs1,inactive
15,COc1ccc(N)c(OC)c1,inactive
16,CC(=O)Nc1ccccc1C,inactive
17,FB(F)F,inactive
18,Nc1ccccc1[N+](=O)[O-],inactive
19,C[C@@H]1O[C@@H](O[C@@H]2[C@@H](O)[C@H](OCCc3ccc(O)c(O)c3)O[C@H](CO[C@@H]3O[C@H](CO)[C@@H](O)[C@H](O)[C@H]3O)[C@H]2OC(=O)/C=C/c2ccc(O)c(O)c2)[C@H](O)[C@H](O)[C@H]1O,inactive
20,CC(C)c1ccccc1,inactive

row,Structure (SMILES),Potency
1,CC(=O)Nc1ccc(C)cc1,inactive
2,Cc1ccc(N(C)C)cc1,inactive
3,C=CCOC(=O)COCCC(C)C,inactive
4,O=C(O)CNC(=O)c1ccc(CO)o1,inactive
5,COc1cccc(N)c1,inactive
6,CCCCN(CCO)CCCC,inactive
7,CCCCCO,inactive
8,C=C(C)OC(C)=O,inactive
9,O=C(O)c1cccc([N+](=O)[O-])c1,inactive
10,CC(=O)c1ccccn1,inactive
11,O=[N+]([O-])c1cccc(Cl)c1,inactive
12,CC1CCC2CC1C2(C)C (stereo not given),inactive
13,CCC(O)C(C)(C)C (stereo not given),inactive
14,CC(=O)OC(C)=O,inactive
15,CCCC(C)CO (stereo not given),inactive
16,CCCCCCO,inactive
17,CN(C)CCCCl,inactive
18,Cc1ccco1,inactive
19,CC(C)C=O,inactive
20,Oc1c(Cl)ccc(Cl)c1Cl,inactive
